Tests used:
Format in all cases: functional
[1] = target: Solute carrier family 2, facilitated glucose transporter member 1 (Homo sapiens) (UniProt P11166); test: ST_JUDE_LEISH: Cytotoxicity at 2uM final concentration against transgenic Leishmania Mexicana promastigotes LmGLUT1 that are glucose transport deficient and complemented with the human glucose transporter GLUT1. Activity is measured by DNA content using SYBR green in vitro
[2] = target: Hexose transporter 1 (Plasmodium falciparum) (UniProt O97467); test: ST_JUDE_LEISH: Cytotoxicity at 2uM final concentration against transgenic Leishmania Mexicana promastigotes LmPfHT that are glucose transport deficient and complemented with the Plasmodium falciparum hexose transporter. Activity is measured by DNA content using SYBR green in vitro
[3] = target: Glucose transporter (Leishmania mexicana) (UniProt O61059); test: ST_JUDE_LEISH: Cytotoxicity at 2uM final concentration against transgenic Leishmania Mexicana promastigotes LmGT2 that are glucose transport deficient and complemented with the L. Mexicana glucose transporter 2. Activity is measured by DNA content using SYBR green in vitro

Solute carrier family 2, facilitated glucose transporter member 1 (Homo sapiens), sequence (P11166 whole entry): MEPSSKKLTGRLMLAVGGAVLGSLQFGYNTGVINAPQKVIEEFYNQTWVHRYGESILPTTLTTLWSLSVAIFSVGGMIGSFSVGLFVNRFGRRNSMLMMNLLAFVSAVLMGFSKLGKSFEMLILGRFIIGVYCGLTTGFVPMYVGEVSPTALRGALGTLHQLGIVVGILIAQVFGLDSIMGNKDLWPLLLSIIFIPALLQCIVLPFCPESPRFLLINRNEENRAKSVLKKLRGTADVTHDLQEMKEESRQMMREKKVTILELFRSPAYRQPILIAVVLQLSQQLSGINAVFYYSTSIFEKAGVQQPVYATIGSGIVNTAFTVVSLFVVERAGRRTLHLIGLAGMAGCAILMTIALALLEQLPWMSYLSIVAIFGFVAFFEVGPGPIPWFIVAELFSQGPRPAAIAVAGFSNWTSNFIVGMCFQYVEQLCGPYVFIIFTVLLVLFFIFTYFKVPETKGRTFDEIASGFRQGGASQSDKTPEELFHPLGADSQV

CC(Sc1nc2sccc2c(=O)n1C)C(=O)Nc1ccc2c(c1)OCO2 (centres undefined)
inhibition [1]: 4.94%
inhibition [2]: 5.47%
inhibition [3]: 3%

CS(=O)(=O)CCNCc1nc(-c2ccc3ncnc(Nc4ccc(OCc5ccccc5)c(Cl)c4)c3c2)cs1
inhibition [1]: 4.21%
inhibition [2]: 3.42%
inhibition [3]: 2.9%

COc1cc2ccccc2c(OC)c1CCNCCCCNCCc1c(OC)cc2ccccc2c1OC
inhibition [1]: 10.9%
inhibition [2]: 12.1%
inhibition [3]: 14.6%

COc1cc(CS(C)(=O)=O)ccc1Nc1nccc(-c2c(-c3cccc(NC(=O)c4c(F)cccc4F)c3)nn3ccccc23)n1
inhibition [1]: 13.5%
inhibition [2]: 20.7%
inhibition [3]: 7.36%

N#Cc1ccc2c(c1)CCN(CCC1CCC(Nc3ncnc4ccccc34)CC1)C2 (centres undefined)
inhibition [1]: 10.7%
inhibition [2]: 3.96%
inhibition [3]: 4.21%

Cc1cccc2nc(-c3ccc(-c4ccc(CN5CCN(CC6CCCN(C)C6)CC5)cc4)cc3)[nH]c12 (centres undefined)
inhibition [1]: 8.82%
inhibition [2]: 10.8%
inhibition [3]: 6.25%

Cc1cccc2nc(O)c([N+](=O)[O-])c(O)c12
inhibition [1]: 2.09%
inhibition [2]: 1.72%
inhibition [3]: 2.14%

N#CC(c1cccc(Cl)c1)c1ccc2c(C(F)(F)F)cc(C(F)(F)F)nc2n1 (centres undefined)
inhibition [1]: 9.02%
inhibition [2]: 7.47%
inhibition [3]: 6.02%

CN(C)CCC1CCCc2ccc(NC(=O)Nc3cccc(Cl)c3Cl)cc21 (centres undefined)
inhibition [1]: 1.81%
inhibition [2]: 2.38%
inhibition [3]: 1.03%

COc1ccccc1C1CCN(C2CCC(NC(=O)/C=C/c3ccc(C(F)(F)F)cc3)CC2)CC1 (centres undefined)
inhibition [1]: 1.41%
inhibition [2]: 2.17%
inhibition [3]: 2.85%

Clc1ccc2c(NCc3ccccc3)ccnc2c1
inhibition [1]: 1.8%
inhibition [2]: 3%
inhibition [3]: -0.97%

O=C(/C=C/c1ccc(Cl)cc1)NCCCCCN1CCCN(C(=O)Nc2ccc(F)c(Cl)c2)CC1
inhibition [1]: 5.5%
inhibition [2]: 3.92%
inhibition [3]: 4.64%

CCOc1ccc(CCCON2C(=N)N=C(N)NC2(C)C)cc1
inhibition [1]: 9.39%
inhibition [2]: 10.4%
inhibition [3]: 9.73%

O=C1NC(C(=O)Nc2ccccc2)C(c2ccccc2)S1 (centres undefined)
inhibition [1]: -0.88%
inhibition [2]: -1.96%
inhibition [3]: -0.52%

c1ccc(CNCc2cccc(-c3ccc(-c4nc5ccccc5[nH]4)s3)c2)cc1
inhibition [1]: 4.03%
inhibition [2]: 3.45%
inhibition [3]: 3.41%

O=C(Nc1ccc(Cn2ncc(N3CCCNCC3)c(Cl)c2=O)cc1)Nc1ccc(SC(F)(F)F)cc1
inhibition [1]: 3.57%
inhibition [2]: 10.1%
inhibition [3]: -1.22%

O=C(NCc1cccs1)[C@H](Cc1ccccc1)Nc1ccnc(NCC2CCCCC2)n1
inhibition [1]: 11.9%
inhibition [2]: 10.5%
inhibition [3]: 10.6%

c1ccc(COc2ccc(C3CCCCC3)cc2)nc1
inhibition [1]: 0.38%
inhibition [2]: 2.32%
inhibition [3]: 2.1%

Cc1nc(Cl)c2c(-c3ccccc3)csc2n1
inhibition [1]: 0.55%
inhibition [2]: -0.74%
inhibition [3]: -0.21%

COc1c(C2CCN(CCCCNC(=O)C=Cc3ccccc3C(F)(F)F)CC2)ccc2c1CCCC2
inhibition [1]: -0.06%
inhibition [2]: -0.81%
inhibition [3]: -0.49%

O=c1cc(NCCCNCc2ccc3c(c2)OC(F)(F)O3)[nH]c2ccccc12
inhibition [1]: -0.44%
inhibition [2]: 0.16%
inhibition [3]: -1.35%

O=C(Nc1ccc([N+](=O)[O-])cc1)Nc1nc2ccc(Cl)cc2s1
inhibition [1]: 5.09%
inhibition [2]: 4.52%
inhibition [3]: 1.81%

CCN(CC)CCN(Cc1ccc(-c2ccc(C(F)(F)F)cc2)cc1)C(=O)Cn1c(SCc2ccc(F)cc2)nc(=O)c2sccc21
inhibition [1]: 5.28%
inhibition [2]: 2.81%
inhibition [3]: 4.07%

O=S(=O)(NCCCN1CCOCC1)c1ccc2nccc(Nc3ccc(Oc4ccccc4)cc3)c2c1
inhibition [1]: -1.16%
inhibition [2]: -0.87%
inhibition [3]: -0.94%

CCCCCc1ccc(NC(=O)Nc2ccc(Cn3ncc(N4CCCNCC4)c(Cl)c3=O)cc2)cc1
inhibition [1]: -1.1%
inhibition [2]: -1.27%
inhibition [3]: 0.47%

COc1ccc(Nc2cc(C)c3cc(NC(=O)c4ccncc4)ccc3n2)cc1
inhibition [1]: 0.86%
inhibition [2]: 2.43%
inhibition [3]: 0.74%

O=C(CC(=O)C(F)(F)F)c1ccccc1[N+](=O)[O-]
inhibition [1]: 0.17%
inhibition [2]: 3.36%
inhibition [3]: -1.14%

OC(CNCCc1ccccc1)Cn1c2ccc(Cl)cc2c2cc(Cl)ccc21 (centres undefined)
inhibition [1]: -1.53%
inhibition [2]: -1.78%
inhibition [3]: -2.27%

CCN(CC)c1ccc2nc(N)nc(N)c2c1Cl
inhibition [1]: 5.94%
inhibition [2]: 6.11%
inhibition [3]: 4.52%

NC(=O)c1cccc(CNC(=O)NC[C@H]2CN(Cc3ccc(Cl)c(Cl)c3)CCO2)c1
inhibition [1]: 7.5%
inhibition [2]: 6.84%
inhibition [3]: 6.5%

CCCOc1ccc(-c2nonc2NC(=O)c2cccc(OC)c2)cc1OCCC
inhibition [1]: 8.68%
inhibition [2]: 10.9%
inhibition [3]: 10.5%

COc1ccc2c(c1)Sc1ccccc1C(N1CCN(CCO)CC1)C2 (centres undefined)
inhibition [1]: 1.57%
inhibition [2]: 2.05%
inhibition [3]: 2.69%

O=C(/C=C/c1ccc(Cl)c(Cl)c1)NCCCCCN1CCC(CCNC(=O)/C=C/c2ccc(Cl)c(Cl)c2)CC1
inhibition [1]: 1.63%
inhibition [2]: -0.93%
inhibition [3]: 0.87%

Cc1ccc(S(=O)(=O)NC2=NC(=N)N(OCc3ccc(Cl)c(Cl)c3)C(C)(C)N2)cc1
inhibition [1]: 12.6%
inhibition [2]: 13.6%
inhibition [3]: 13.9%

CC(C)NCc1cccc(-c2ccc(-c3nc4ccccc4[nH]3)cc2)c1
inhibition [1]: 3.1%
inhibition [2]: 2.97%
inhibition [3]: 0.41%

O=C(NCCc1ccccc1)N(Cc1ccccc1-c1cccc(CNCCc2ccccc2)c1)C1CCN(Cc2ccccc2)CC1
inhibition [1]: 2.61%
inhibition [2]: 1.06%
inhibition [3]: 5.48%

Cc1cccc2nc(-c3ccc(-c4cccc(NC(=O)Nc5ccc(Cl)c(Cl)c5)c4)s3)[nH]c12
inhibition [1]: 0.85%
inhibition [2]: -0.11%
inhibition [3]: 0.38%

O=C(NCc1cccc(C(F)(F)F)c1)C(c1cc2ccccc2o1)N1CCN(C(c2ccccc2)c2ccccc2)CC1 (centres undefined)
inhibition [1]: 1.37%
inhibition [2]: 2.33%
inhibition [3]: 0.71%

COc1ccc(-n2ccnc2SCC(=O)Nc2cc(C(F)(F)F)ccc2Cl)c(OC)c1
inhibition [1]: 12.8%
inhibition [2]: 11.2%
inhibition [3]: 7.95%

COc1ccc(CNCc2cccc(-c3cccc(-c4nc5cc(C(F)(F)F)ccc5[nH]4)c3)c2)cc1
inhibition [1]: 5.4%
inhibition [2]: 4.65%
inhibition [3]: 3.48%

Cc1cc(CN2C(=O)C(c3ccccc3)(c3ccccc3)N=C2N)c(C(F)(F)F)o1
inhibition [1]: 6.61%
inhibition [2]: 9.85%
inhibition [3]: 6.9%

O=C(NCCCCCN1CCC(c2c[nH]c3ccccc23)CC1)Nc1cccc(I)c1
inhibition [1]: 14.6%
inhibition [2]: 12.6%
inhibition [3]: 5.88%

CS(=O)(=O)Nc1cccc(-c2cnc3[nH]cc(-c4cc(N)cc(C(=O)O)c4)c3c2)c1
inhibition [1]: 0.76%
inhibition [2]: 1.94%
inhibition [3]: -0.41%

COc1ccc(-c2ccc(NC(=O)c3cccc(Cl)c3)cc2)cc1CN1CCN(C)CC1
inhibition [1]: 6.52%
inhibition [2]: 4.97%
inhibition [3]: 3.15%

COc1cccc2sc(N3CCN(C(=O)c4ccc([N+](=O)[O-])o4)CC3)nc12
inhibition [1]: 2.53%
inhibition [2]: 11.9%
inhibition [3]: 4.81%

COc1ccc(CN2CCCC(Nc3ccc(F)c(F)c3)C2)c(O)c1 (centres undefined)
inhibition [1]: 2.58%
inhibition [2]: 1.39%
inhibition [3]: 3.1%

COC(=O)C1=CNC=C(C(=O)OC)C1c1ccc(Cl)c([N+](=O)[O-])c1
inhibition [1]: 10.8%
inhibition [2]: 8.44%
inhibition [3]: 6.42%

CCOC(=O)c1c(CN2CCCC2)n(-c2ccccc2)c2cc(Br)c(O)cc12
inhibition [1]: 17%
inhibition [2]: 14%
inhibition [3]: 16.7%

COc1ccc(C)c(Nc2ccnc(Nc3cccc(-c4nc5ccccc5[nH]4)c3)n2)c1
inhibition [1]: 3.82%
inhibition [2]: 1.79%
inhibition [3]: 2.68%

Cc1cccc(CNc2nc(C)cc(NCCC(=O)Nc3ccccc3)n2)c1
inhibition [1]: 10.3%
inhibition [2]: 11.3%
inhibition [3]: 5.57%

O=C(Nc1ccc2ccccc2c1)N(CCCn1ccnc1)Cc1csc(-c2ccc(CNCc3ccccc3)cc2)n1
inhibition [1]: -0.95%
inhibition [2]: 0.41%
inhibition [3]: 1.63%

Cc1cccc(-c2nn(-c3ccccc3)cc2C(=O)Nc2nnc(C)o2)c1
inhibition [1]: -1.38%
inhibition [2]: -1.47%
inhibition [3]: 2.67%

CN1Cc2ccc(NS(=O)(=O)c3ccc(-c4ccoc4)cc3)cc2C1
inhibition [1]: -2.45%
inhibition [2]: -1.72%
inhibition [3]: -3.6%

O=S(=O)(NCCN1CCCC1)c1ccc(-c2cccc(CNCCc3cccs3)c2)cc1
inhibition [1]: 5.24%
inhibition [2]: 5.07%
inhibition [3]: 3.91%

Cc1noc(C)c1-c1cccc(CNCc2cccc(-c3ccc(-c4nc5ccccc5[nH]4)s3)c2)c1
inhibition [1]: 8.57%
inhibition [2]: 3.74%
inhibition [3]: 7.45%

Cc1cc(N)nc2ccc(-c3cccc(CN)c3)cc12
inhibition [1]: 0.78%
inhibition [2]: 0.76%
inhibition [3]: -2.14%

COc1cc2c(cc1S(=O)(=O)c1ccc(COc3ccc(C(F)(F)F)cc3)cc1)CNCC2
inhibition [1]: -1.59%
inhibition [2]: -0.71%
inhibition [3]: -1.92%

Fc1c(CNCC2CCN(CC3CCCCC3)CC2)cccc1C(F)(F)F
inhibition [1]: 4.53%
inhibition [2]: 3.93%
inhibition [3]: 5%

Cc1cccc2c(/C=C/C(=O)NC3CCC(CCN4CCc5ccc(C#N)cc5CC4)CC3)c[nH]c12 (centres undefined)
inhibition [1]: 10.1%
inhibition [2]: 8.44%
inhibition [3]: 7.58%

Cc1cc(C2CCN(CCCCNC(=O)c3ccc(-c4ccc(C(F)(F)F)cc4)cc3)CC2)c(C)cc1OCC(N)=O
inhibition [1]: 0.54%
inhibition [2]: 1.14%
inhibition [3]: 0.73%

O=C(Nc1cc(F)c(F)c(-c2cccnc2)c1)N1CCc2cc(Cl)c(Cl)cc21
inhibition [1]: 0.67%
inhibition [2]: -1.8%
inhibition [3]: -0.31%

CN(C)CCCOc1ccc(-c2csc(NC(=N)NCc3ccccc3)n2)cc1
inhibition [1]: 1.32%
inhibition [2]: 6.08%
inhibition [3]: 3.86%

Cc1cccc2nc(-c3cccc(-c4ccc(NC(=O)Nc5ccc(Cl)c(Cl)c5)cc4)c3)[nH]c12
inhibition [1]: 0.3%
inhibition [2]: -1.23%
inhibition [3]: 1.91%

Cc1cc(Nc2ccnc(-c3ccc(Cl)cc3)n2)ccn1
inhibition [1]: 7.95%
inhibition [2]: 8.43%
inhibition [3]: 8.52%

O=C(/C=C/c1cccc(C(F)(F)F)c1)NCCCCCN1CCC(c2c[nH]c3ccccc23)CC1
inhibition [1]: 4.06%
inhibition [2]: 3.58%
inhibition [3]: 1.4%

CN(C)CCOc1cc(NC(=O)Nc2ccc(-c3ccncc3)c(Cl)c2)ccc1I
inhibition [1]: 2.24%
inhibition [2]: 1.09%
inhibition [3]: 1.54%

CCNC(=O)Nc1cccc(-c2cccc(-c3nc4cccc(C)c4[nH]3)c2)c1
inhibition [1]: 4.32%
inhibition [2]: 2.2%
inhibition [3]: 3.06%

CCOc1ccc(N2CCN(CCCCNC(=O)c3ccc(NC(=O)c4ccc(Cl)cc4)cc3)CC2)c(OCC)c1
inhibition [1]: 1.06%
inhibition [2]: 1.88%
inhibition [3]: 2.35%

CCC(C)CNC(=O)CN1CN(c2ccccc2)C2(CCN(C(=O)c3ccc(Br)cc3)CC2)C1=O (centres undefined)
inhibition [1]: 0.35%
inhibition [2]: -0.13%
inhibition [3]: 0.82%

CN(C)c1ccc(C2(c3ccccc3)N=C(N)N(CCCc3ccccc3)C2=O)cc1 (centres undefined)
inhibition [1]: 3.64%
inhibition [2]: 3.4%
inhibition [3]: 0.65%

O=C(Nc1cccnc1)c1cc(C(=O)Nc2cccnc2)cc([N+](=O)[O-])c1
inhibition [1]: 0.86%
inhibition [2]: 3.44%
inhibition [3]: 0.83%

O=C(Nc1ccc(Cl)c(Cl)c1)Nc1ccc2nccc(N3CCN(Cc4ccccc4)CC3)c2c1
inhibition [1]: 3.7%
inhibition [2]: 0.94%
inhibition [3]: 3.64%

CC(C)NCc1ccc(-c2ccc(NC(=O)c3cccc(Cl)c3)cc2)cc1
inhibition [1]: -2.83%
inhibition [2]: -1.18%
inhibition [3]: -3.53%
